Data from PubChem BioAssay (NCATS).
Results filed as inconclusive are left out. Calls of active or inactive are those of the source. The call rests on the fitted dose curve; in most records, active means well fitted curve in the direction sought with a large enough effect; inconclusive means small, poorly fitted or top-dose-only effect, or another doubt; inactive means no such curve, though single readings can be large; an effect the other way counts as inactive or inconclusive.

Columns and labels:
CP247 = assay: qHTS profiling for inhibitors of Plasmodium falciparum proliferation (AID 504749); further: potency means the concentration at half of the fitted maximal effect; nearly all actives have a fitted effect of over 60% in size; settings: P. falciparum in erythrocytes, SYBR Green DNA, 72 h; series mostly up to 28.7 µM
How it was run: (§1)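 Quantitative HTS: compounds pinned into medium, infected erythrocytes added (0.3% parasitemia, 2.5% hematocrit), 72 h culture at 37 C under 5% CO2. Saponin/Triton lysis with SYBR Green I, overnight RT, then fluorescence read.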

CP250 = assay: as above; settings: P. falciparum in erythrocytes, SYBR Green DNA, 72 h; series mostly up to 28.7 µM
How it was run: as §1

CP252 = assay: as above; settings: P. falciparum in erythrocytes, SYBR Green DNA, 72 h; series mostly up to 28.7 µM
How it was run: as §1

CP256 = assay: as above; settings: P. falciparum in erythrocytes, SYBR Green DNA, 72 h; series mostly up to 28.7 µM
How it was run: as §1

CP260 = assay: as above; settings: P. falciparum in erythrocytes, SYBR Green DNA, 72 h; series mostly up to 28.7 µM
How it was run: as §1

CP262 = assay: as above; settings: P. falciparum in erythrocytes, SYBR Green DNA, 72 h; series mostly up to 28.7 µM
How it was run: as §1

CP265 = assay: as above; settings: P. falciparum in erythrocytes, SYBR Green DNA, 72 h; series mostly up to 28.7 µM
How it was run: as §1

CP266 = assay: as above; settings: P. falciparum in erythrocytes, SYBR Green DNA, 72 h; series mostly up to 28.7 µM
How it was run: as §1

CP268 = assay: as above; settings: P. falciparum in erythrocytes, SYBR Green DNA, 72 h; series mostly up to 28.7 µM
How it was run: as §1

CP269 = assay: as above; settings: P. falciparum in erythrocytes, SYBR Green DNA, 72 h; series mostly up to 28.7 µM
How it was run: as §1

CP286 = assay: as above; settings: P. falciparum in erythrocytes, SYBR Green DNA, 72 h; series mostly up to 28.7 µM
How it was run: as §1

CP291 = assay: as above; settings: P. falciparum in erythrocytes, SYBR Green DNA, 72 h; series mostly up to 28.7 µM
How it was run: as §1

CP297 = assay: as above; settings: P. falciparum in erythrocytes, SYBR Green DNA, 72 h; series mostly up to 28.7 µM
How it was run: as §1

CP305 = assay: as above; settings: P. falciparum in erythrocytes, SYBR Green DNA, 72 h; series mostly up to 28.7 µM
How it was run: as §1

CP315 = assay: as above; settings: P. falciparum in erythrocytes, SYBR Green DNA, 72 h; series mostly up to 28.7 µM
How it was run: as §1

CP325 = assay: as above; settings: P. falciparum in erythrocytes, SYBR Green DNA, 72 h; series mostly up to 28.7 µM
How it was run: as §1

CP329 = assay: as above; settings: P. falciparum in erythrocytes, SYBR Green DNA, 72 h; series mostly up to 28.7 µM
How it was run: as §1

CP335 = assay: as above; settings: P. falciparum in erythrocytes, SYBR Green DNA, 72 h; series mostly up to 28.7 µM
How it was run: as §1

DFO2036 = assay: as above; settings: P. falciparum in erythrocytes, SYBR Green DNA, 72 h; series mostly up to 28.7 µM
How it was run: as §1

DIV14 = assay: as above; settings: P. falciparum in erythrocytes, SYBR Green DNA, 72 h; series mostly up to 28.7 µM
How it was run: as §1

DIV17 = assay: as above; settings: P. falciparum in erythrocytes, SYBR Green DNA, 72 h; series mostly up to 28.7 µM
How it was run: as §1

DIV30 = assay: as above; settings: P. falciparum in erythrocytes, SYBR Green DNA, 72 h; series mostly up to 28.7 µM
How it was run: as §1

Dd2 = assay: as above; settings: P. falciparum in erythrocytes, SYBR Green DNA, 72 h; series mostly up to 28.7 µM
How it was run: as §1

ECU = assay: as above; settings: P. falciparum in erythrocytes, SYBR Green DNA, 72 h; series mostly up to 28.7 µM
How it was run: as §1

FAB9 = assay: as above; settings: P. falciparum in erythrocytes, SYBR Green DNA, 72 h; series mostly up to 28.7 µM
How it was run: as §1

GB4 = assay: as above; settings: P. falciparum in erythrocytes, SYBR Green DNA, 72 h; series mostly up to 28.7 µM
How it was run: as §1

HB3 = assay: as above; settings: P. falciparum in erythrocytes, SYBR Green DNA, 72 h; series mostly up to 28.7 µM
How it was run: as §1

ICS = assay: as above; settings: P. falciparum in erythrocytes, SYBR Green DNA, 72 h; series mostly up to 28.7 µM
How it was run: as §1

N140 = assay: as above; settings: P. falciparum in erythrocytes, SYBR Green DNA, 72 h; series mostly up to 28.7 µM
How it was run: as §1

P93_24 = assay: as above; settings: P. falciparum in erythrocytes, SYBR Green DNA, 72 h; series mostly up to 28.7 µM
How it was run: as §1

P94_40 = assay: as above; settings: P. falciparum in erythrocytes, SYBR Green DNA, 72 h; series mostly up to 28.7 µM
How it was run: as §1

PAD = assay: as above; settings: P. falciparum in erythrocytes, SYBR Green DNA, 72 h; series mostly up to 28.7 µM
How it was run: as §1

PC15 = assay: as above; settings: P. falciparum in erythrocytes, SYBR Green DNA, 72 h; series mostly up to 28.7 µM
How it was run: as §1

PC26 = assay: as above; settings: P. falciparum in erythrocytes, SYBR Green DNA, 72 h; series mostly up to 28.7 µM
How it was run: as §1

PC49 = assay: as above; settings: P. falciparum in erythrocytes, SYBR Green DNA, 72 h; series mostly up to 28.7 µM
How it was run: as §1

SC27B = assay: as above; settings: P. falciparum in erythrocytes, SYBR Green DNA, 72 h; series mostly up to 28.7 µM
How it was run: as §1

TAB109 = assay: as above; settings: P. falciparum in erythrocytes, SYBR Green DNA, 72 h; series mostly up to 28.7 µM
How it was run: as §1

TAB113 = assay: as above; settings: P. falciparum in erythrocytes, SYBR Green DNA, 72 h; series mostly up to 28.7 µM
How it was run: as §1

TAB165 = assay: as above; settings: P. falciparum in erythrocytes, SYBR Green DNA, 72 h; series mostly up to 28.7 µM
How it was run: as §1

W2 = assay: as above; settings: P. falciparum in erythrocytes, SYBR Green DNA, 72 h; series mostly up to 28.7 µM
How it was run: as §1

Furin (Homo sapiens) = Furin (Homo sapiens) (UniProt P09958); assay: Furin counterscreen qHTS for Zika virus inhibitors (AID 1347149); further: nearly all actives have a fitted effect of over 70% in size; further: potency means the concentration at half of the fitted maximal effect
How it was run: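 Counterscreen measures cleavage of 2 microM BOC-RVRR-AMC, below its ~15 microM Km, by 5 nM full-length human furin at pH 7.0 after a 15-min compound preincubation. Inhibition derives from the 15-min fluorescence increase at 37C.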

[1] = tested on: Zika virus NS2B-NS3 protease (linked construct); assay: Confirmatory screen NINDS AMC qHTS for Zika virus inhibitors (AID 1347152); further: nearly all actives have a fitted effect of over 70% in size; further: potency means the concentration at half of the fitted maximal effect
How it was run: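 Concentration-response confirmation used the NINDS linked protease (NS2B hydrophilic domain joined to NS3 protease domain), 1 nM, with a 15-min compound preincubation. Substrate, Nle-KRR-AMC at 10 microM, was read by UV fluorescence before and after 15 min.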

[2] = tested on: Zika virus NS2B-NS3 protease (unlinked complex); assay: Confirmatory screen GU AMC qHTS for Zika virus inhibitors (AID 1347153); further: nearly all actives have a fitted effect of over 70% in size; further: potency means the concentration at half of the fitted maximal effect
How it was run: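 Unlinked enzyme 25 nM, Tris pH 8.0/0.01% Tween 20; cpd 15 min RT, dark; + AMC substrate 10 µM (Km 18.3 µM); 340/450 nm read at t0 and 15 min; % inhibition → 4-param fit.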

[3] = Vero cells viability qHTS for Zika virus inhibitors (AID 1347167)
How it was run: (§2)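 To flag cytotoxic protease inhibitors, viability is measured by ATP-dependent luminescence (CellTiter Glo) after cells attached overnight receive compound for 24 to 48 hours in DMEM with 4% FBS.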

[4] = HepG2 cells viability qHTS for Zika virus inhibitors (AID 1347168)
How it was run: as §2

[5] = Tertiary RLuc qRT-PCR qHTS assay for Zika virus inhibitors (AID 1347169); further: nearly all actives have a fitted effect of over 55% in size; further: potency means the concentration at half of the fitted maximal effect
How it was run: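 Inhibition of ZIKV-RLuc replication in Vero cells, read as Renilla luminescence 1-1.5 hrs after live-cell substrate addition, following 48-72 hrs infection at MOI 1-2 in presence of compound.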

[6] = Primary qHTS for small molecule stabilizers of the endoplasmic reticulum resident proteome: Secreted ER Calcium Modulated Protein (SERCaMP) assay (AID 1508630)
How it was run: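 The SH-SY5Y reporter protocol was run at 3 concentrations up to 38.3 uM (primary) or 11 concentrations (follow-up): 16 h compound, 100 nM thapsigargin for 4 h, then extracellular luciferase luminescence.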

[7] = tested on: Zika virus NS2B-NS3 protease (unlinked); assay: Optimization of GU AMC qHTS for Zika virus inhibitors: Unlinked NS2B-NS3 protease assay (AID 1347151); further: nearly all actives have a fitted effect of over 80% in size
How it was run: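 In this qHTS, compounds acted on 25 nM unlinked Zika NS2B–NS3 in pH 8.0 Tris/Tween buffer. Cleavage of an AMC peptide ran 15 min at room temperature, to about 20% conversion.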

Measured: Potency

Chain of Furin (Homo sapiens) (P09958 whole entry, looked up): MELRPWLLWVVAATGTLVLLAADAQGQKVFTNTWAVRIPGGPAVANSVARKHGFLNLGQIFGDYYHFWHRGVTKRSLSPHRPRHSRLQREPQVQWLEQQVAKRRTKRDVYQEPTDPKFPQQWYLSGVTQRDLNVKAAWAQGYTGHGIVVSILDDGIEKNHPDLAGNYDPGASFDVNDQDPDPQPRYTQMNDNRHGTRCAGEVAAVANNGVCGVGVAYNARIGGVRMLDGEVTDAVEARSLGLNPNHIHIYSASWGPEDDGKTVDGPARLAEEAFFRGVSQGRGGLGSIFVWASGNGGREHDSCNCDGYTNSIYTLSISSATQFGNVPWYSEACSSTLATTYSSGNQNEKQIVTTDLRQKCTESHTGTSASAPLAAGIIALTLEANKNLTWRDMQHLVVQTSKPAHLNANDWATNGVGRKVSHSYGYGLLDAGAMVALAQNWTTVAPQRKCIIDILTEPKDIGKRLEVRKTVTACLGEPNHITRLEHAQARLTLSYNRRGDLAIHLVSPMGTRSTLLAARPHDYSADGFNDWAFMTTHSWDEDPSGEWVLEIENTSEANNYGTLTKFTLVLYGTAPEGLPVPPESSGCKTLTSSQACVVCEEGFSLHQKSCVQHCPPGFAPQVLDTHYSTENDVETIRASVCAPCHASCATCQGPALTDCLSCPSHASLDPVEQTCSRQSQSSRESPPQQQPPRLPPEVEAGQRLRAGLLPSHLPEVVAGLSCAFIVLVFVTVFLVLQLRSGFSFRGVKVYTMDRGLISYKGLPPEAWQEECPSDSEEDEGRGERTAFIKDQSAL

CC(C)C[C@@H](NC(=O)[C@H](Cc1ccccc1)NC(=O)c1cnccn1)B(O)O
active: CP247 0.126 µM | CP250 0.1 µM | CP252 0.0891 µM | CP256 0.126 µM | CP260 0.112 µM | CP262 0.0953 µM | CP265 0.112 µM | CP266 0.169 µM | CP268 0.0953 µM | CP269 0.135 µM | CP286 0.0631 µM | CP291 0.135 µM | CP297 0.269 µM | CP305 0.675 µM | CP315 0.19 µM | CP325 0.135 µM | CP329 0.0953 µM | CP335 0.0953 µM | DFO2036 0.1 µM | DIV14 0.426 µM | DIV17 0.301 µM | DIV30 0.19 µM | Dd2 0.1 µM | ECU 0.126 µM | FAB9 0.141 µM | GB4 0.107 µM | HB3 0.0794 µM | ICS 0.0447 µM | N140 0.0708 µM | P93_24 0.0794 µM | P94_40 0.112 µM | PAD 0.112 µM | PC15 0.0794 µM | PC26 0.213 µM | PC49 0.141 µM | SC27B 0.1 µM | TAB109 0.0355 µM | TAB113 0.1 µM | TAB165 0.112 µM | W2 0.0757 µM

O=C(O)COc1ccc(-c2nccc3c2C(=O)N(Cc2cccc(C(F)(F)F)c2)CC(COc2cccnc2)O3)cc1 (stereo unspecified)
inactive: Furin (Homo sapiens) | [1] | [2]

O=C1C2=C(Nc3ccccc3SC2c2ccc(Cl)c(Cl)c2)c2ccccc21 (stereo unspecified)
inactive: Furin (Homo sapiens)

COc1ccccc1N1CCN(CCn2c(=O)c3c(c4ccccc4n3C)n(C)c2=O)CC1
inactive: [3] | [4] | [5] | [6]
active: Furin (Homo sapiens) 24.1 µM | [1] 27.1 µM | [2] 24.1 µM

CCOc1ccc(C2C(=O)N(C3CCCCCC3)CC(=O)N2CCc2ccc(Cl)cc2)cc1OC (stereo unspecified)
inactive: Furin (Homo sapiens) | [7] | [3] | [4]
active: [5] 18.6 µM
